tim23-1 inh: inhibits growth of tim23-1 mutant yeast. S. cerevisiae tim23-1 growth, BacTiter-Glo luminescence, 24 h. inhibition, % at 20 µM. 330,000 compounds, 1.3% hits;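 active = growth inhibition of the mutant yeast at or above 50%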;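 also: temperature-sensitive mutant grown at 25 °C; plate controls were DMSO-treated mutant yeast for no effect and medium wells lacking yeast for full effect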
NLRP3 yeast inh: NALP3 inhibition in yeast. inhibition, % at 10 µM. 330,000 compounds, 0.39% hits. AID 2825. Yeast reconstituted NLRP3/ASC/caspase-1, beta-gal luminescence, 24 h;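 active = inhibition of 50% or more; inactive = inhibition below 50%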;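 also: plate controls were induced DMSO wells for no effect and uninduced yeast grown without galactose for full effect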
TIM10 inh: TIM10 yeast growth inhibition | AID 463195 | inhibition, % at 10 µM | S. cerevisiae TIM10 strain growth, BacTiter-Glo luminescence, 24 h | 330,000 compounds, 1.4% hits;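 active = inhibition of 40% or more at the single tested concentration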;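 also: wild-type TIM10 isogenic control strain grown at permissive 25 °C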
tim10-1 inh: growth inhibitors of tim10-1 mutant yeast; 330,000 compounds, 2.2% hits; inhibition, % at 20 µM; S. cerevisiae tim10-1 ts strain growth, BacTiter-Glo, 24 h; AID 463190;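 active = inhibition of at least 40%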;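 also: mutant grown at 25 °C; 0% = DMSO wells with yeast and 100% = wells holding no yeast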
NALP1 inh: blocks the NALP1 inflammasome reconstituted in yeast | AID 2071 | 280,000 compounds, 0.61% hits | S. cerevisiae NALP1/ASC/caspase-1 growth, X-gal OD620, 72 h | inhibition, % at 10 µM; in the data active = inhibition mostly above about 24%, no sharp cut-off; inactive = mostly below about 32%
tim10-1 confirm: confirmation of tim10-1 mutant yeast growth inhibitors; shares compounds with tim10-1 inh; S. cerevisiae tim10-1 ts strain growth, BacTiter-Glo, 24 h; inhibition, % at 20 µM; 7,400 compounds, 56% hits; AID 463213;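 active = inhibition of yeast growth at or above a set limit in either of two repeat tests at 20 µM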;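 also: tim10-1 mutant grown at permissive 25 °C to find synthetic lethal compounds; 0% = DMSO yeast wells and 100% = medium wells without yeast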
TIM10 conf: confirmation of TIM10 yeast growth inhibitors; shares compounds with TIM10 inh; S. cerevisiae tim10 strain growth, BacTiter-Glo luminescence, 24 h; inhibition, % at 10 µM; 4,600 compounds, 63% hits; AID 463215;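 active = inhibition of yeast growth at or above a set limit in either of two replicates at 10 µM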;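 also: this counterscreen used the strain with wild-type TIM10; 0% = yeast with DMSO and 100% = medium wells lacking yeast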
* = called active by the depositor; x = not tested or not shown. Sampled rows, rich in hits. Any-hit rate of the full collection: about 4%.

SMILES | tim23-1 inh | NLRP3 yeast inh | TIM10 inh | tim10-1 inh | NALP1 inh | tim10-1 confirm | TIM10 conf
COc1ccccc1C(=O)NNC(=O)c1ccc(Br)o1 | 7.9 | -1.6 | -0.7 | -12.5 | 3.7 | x | x
Cc1ccc(C)c(OCC(=O)Nc2cc(NC(=O)COc3cc(C)ccc3C)cc(C(=O)O)c2)c1 | 1.8 | -4.9 | 3.9 | 24.2 | 7.3 | x | x
O=C1CN(Cc2ccccc2)C(=NCc2ccco2)S1 | 33.9 | 27.1 | 4.3 | 45.2* | x | 19.6 | x
CCCOc1ccc(CN(CCC#N)C(=S)NC(=O)c2ccccc2)cc1 | 42.2 | 6.3 | 42.9* | 47.7* | -10.9 | 34.8* | -13.8
CCC(C)Sc1cc(-c2nc3ccccn3c2NC2CCCCC2)ccc1OC (stereo not given) | 2.9 | 5.2 | 1.6 | 39.8 | x | x | x
O=S(=O)(c1ccccc1Br)N(Cc1ccccc1)CC(O)COCc1ccccc1 (stereo not given) | 39.7 | x | -16.9 | 8.6 | x | x | x
c1ccc(-c2nnc(N3CCN(c4ccccn4)CC3)c3ccccc23)cc1 | 33.4 | -22.7 | 40.7* | 52.4* | 17.8 | 28.8 | 7.7
O=[N+]([O-])c1cc(Cc2ccccc2)cc(C=Nc2ccc(N3CCOCC3)cc2)c1O | x | x | x | x | 58.7 | x | x
CCOc1ccc(N2CC(C(=O)Nc3ccccc3N3CCOCC3)CC2=O)cc1 (stereo not given) | 5.2 | -4.3 | 11.5 | 18.1 | -9.5 | x | x
Cn1ccnc1C(=O)c1cc(SCC(=O)NC2CC2)nc2ccccc12 | 7.6 | 7.8 | -24.9 | 13.1 | 1.3 | x | x
CCOc1ccc(N2C(=O)CC(Sc3n[nH]c(-c4ccccc4)n3)C2=O)cc1 (stereo not given) | 23.1 | 12.0 | 56.7* | 51.2* | 36.9* | 52.9* | 36.0*
CC(=O)Nc1ccc(S(=O)(=O)N2CCSC2c2ccc(Cl)cc2)cc1 (stereo not given) | 47.2 | 25.3 | 40.2* | 52.8* | -0.9 | 38.7* | -25.1
CC(=O)C(Sc1nc(N(C)C)nc(N(C)C)n1)C(=O)Nc1ccccc1 (stereo not given) | 27.8 | 3.9 | 96.7* | 40.0* | 7.3 | 23.2 | 15.9
CC(C)NC(=S)N/N=C/c1sc(N2CCCCC2)nc1-c1cccs1 | 47.1 | 1.8 | 49.7* | 53.4* | x | 47.8* | 35.4*
CCc1ccc(OCC(=O)Nc2ccc(S(=O)(=O)N3CCOCC3)cc2)cc1 | 31.3 | 8.9 | 15.7 | 40.0 | x | 33.2* | x
O=C(c1cc(-c2cccnc2)nc2ccc(Br)cc12)N1CCN(c2ncccn2)CC1 | 44.1 | 9.8 | 27.9 | 45.5* | 12.5 | 18.4 | x
COc1ccc(CCNC(=O)Cc2c(Cl)cccc2Cl)cc1 | -7.3 | 30.8 | -15.9 | -8.8 | -7.8 | x | x
O=C(/C=C/c1ccc2c(c1)OCO2)c1ccc(F)cc1 | 6.8 | 5.4 | 2.8 | 14.8 | 14.6 | x | x
COc1ccccc1Nc1nc(N)nc(CSC(=S)N2CCCCC2C)n1 (stereo not given) | 38.3 | 10.2 | 48.5* | 42.5* | 15.6 | 26.9 | -23.0
Cc1cc(NC(=O)COC(=O)C(Nc2ccc(C(F)(F)F)cc2Cl)C(C)C)no1 (stereo not given) | 42.9 | 16.3 | 50.0* | 52.6* | 17.7 | 23.2 | 43.4*
N#C/C(=C\c1ccc(O)c(Br)c1)C(=O)NCc1ccccc1 | 28.1 | 15.1 | 19.3 | 47.3* | -9.3 | 17.0 | x
Cc1ccc(C(=O)O/N=C(\N)Cc2cccc3ccccc23)cc1 | 33.2 | 19.9 | 41.9* | 48.8* | 18.9 | 51.7* | 72.9*
CC1(C)CC(=O)C2=C(C1)OC1=C(C(=O)CC(C)(C)C1)C2c1ccc(O)c([N+](=O)[O-])c1 | 24.7 | -6.8 | 4.2 | 29.1 | 5.9 | x | x
Cc1nn(C)c(C(=O)Nc2ccc(S(=O)(=O)NC34CC5CC(CC(C5)C3)C4)cc2)c1Br | 41.1 | 3.1 | 57.8* | 53.9* | 14.6 | 44.5* | 21.1
CCOC(=O)CSC1=NC(=O)/C(=C\c2ccc(OC(C)=O)cc2)S1 | 46.0 | 6.8 | 51.2* | 69.0* | -7.2 | 68.8* | 62.8*
O=C(OCc1ccc(F)cc1)c1cc2ccccc2cc1O | 21.1 | -14.3 | 1.8 | 11.4 | 5.3 | x | x
O=C(Nc1ccc(S(=O)(=O)N2CCCCC2c2cccnc2)cc1)c1ccccc1F (stereo not given) | 11.5 | 27.0 | 58.7* | 52.4* | -8.2 | 47.0* | 42.7*
CCOCCn1c(=O)c2c(nc3n2CC(C)CN3Cc2ccccc2)n(C)c1=O (stereo not given) | 4.4 | 21.8 | 9.4 | 13.2 | 23.9 | x | x

Screening data (PubChem BioAssay)
